Experimental data reported in PubChem BioAssay AID651597 (National Center for Advancing Translational Sciences (NCATS), 2012).
Hit rate of the full screen: of about 1,100 compounds, about 390 (35%) were called active. About 30% were inconclusive and are not listed. The call rests on the fitted dose curve; in most records, active means well fitted inhibition curve with a large enough effect; inconclusive means small, poorly fitted or top-dose-only effect; inactive means flat fitted curve, though single readings scatter. The list shows a part of the results. Entries that show only a call come without a potency.

What follows are compounds tested against Luciferin 4-monooxygenase (Photinus pyralis) (UniProt P08659) (assay: qHTS of Nrf2 Activators: Hit Validation in Secondary FLuc Assay). Conditions: firefly luciferase inhibition counter-screen, luminescence; series mostly up to 57.5 µM.
How it was run: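 Counter-screen on purified firefly luciferase with ATP and D-luciferin at Km concentrations; compounds flagged if they inhibit the enzyme, indicating possible reporter stabilization rather than ARE activation.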
Further: nearly all actives have a fitted effect of over 65% in size.
Potency means the concentration at half of the fitted maximal effect.

SMILES	Potency
O=C(Nc1c(O)c2ccccc2[nH]c1=O)c1ccco1	inactive
Cc1csc2c(=O)sc(NC(=O)c3ccc(F)cc3Cl)nc12	inactive
CCn1c(=O)c([N+](=O)[O-])c(NCc2ccco2)c2ccccc21	inactive
COC(=O)c1ccc2nc(-c3ccco3)c(Cc3cccc(Cl)c3)n2c1	12 µM (active)
Cc1sc(NC(=S)NC(=O)c2ccco2)c(C(N)=O)c1C	1.2 µM (active)
CCCc1nc([N+](=O)[O-])c(S(=O)(=O)c2ccccc2)n1CC(C)C	inactive
CC(=O)N1CCc2c(sc(NC(=O)CCS(=O)(=O)c3ccccc3)c2C#N)C1	inactive
Cn1c(NC(=O)/C=C/c2ccccc2)cc(=O)n(C)c1=O	8.49 µM (active)
C/C(=N\Nc1ccc2nncn2n1)c1ccc(Cl)s1	inactive
Cc1ccc2[nH]c(=O)c3cc(C(=O)N(C)Cc4ccco4)sc3c2c1	12 µM (active)
COC(=O)c1ccc2nc(-c3ccco3)c(Cc3ccccc3)n2c1	3.38 µM (active)
CC1=NC(=O)C(N=Nc2cccc(O)c2)N1c1ccccc1 (stereo not drawn)	3.79 µM (active)
c1ccc(CSc2nccc(-c3ccco3)n2)cc1	12 µM (active)
O=C(Nc1ccc(N2CCN(C(=O)c3ccc(Cl)cc3)CC2)cc1)c1ccc([N+](=O)[O-])o1	inactive
O=C(NC(=S)Nc1cccc2cccnc12)c1cccs1	0.953 µM (active)
Cn1nnnc1Sc1ncnc2scc(-c3cccc4ccccc34)c12	inactive
C[n+]1c2n(c3ccccc31)N=C(c1ccccc1)CS2	inactive

SMILES	Potency
O=C(CN1CCS(=O)(=O)CC1)N/N=C/c1cccc(C(F)(F)F)c1	inactive
N#C/C(=C\C=C\c1ccccc1)C(=O)NCc1cccnc1	inactive
COc1ccc([C@H]2Cc3cccc(O)c3C(=O)O2)cc1O	inactive
CCN(CC)CCNC(=O)C(Cl)=C1C(Cl)=C(Cl)C(Cl)=C1Cl	inactive
Cc1ccc(S(=O)(=O)c2nc(S(C)(=O)=O)sc2N2CCC3(CC2)OCCO3)cc1	inactive
O=C(/C=C/c1ccc(-c2ccccc2[N+](=O)[O-])o1)c1ccc(Br)cc1	6.01 µM (active)
CC(=O)OC1(C(C)=O)CCC2C3CC(C(F)(F)F)C4=CC(=O)CCC4(C)C3CCC21C (stereo not drawn)	inactive
Cc1ccc(/C=C/C(=O)Nc2ccc([N+](=O)[O-])c(NC(=O)/C=C/c3ccc(C)o3)c2)o1	1.2 µM (active)
COc1ccccc1Cc1c(-c2ccco2)nc2c3ccccc3ccn12	0.301 µM (active)
O=C(Nc1nnc(-c2ccccc2F)s1)C1CCCO1 (stereo not drawn)	10.7 µM (active)
O=C(Nc1nc(=O)c2ccccc2s1)c1ccccc1	1.07 µM (active)
Cc1ccc2cc3c(NC(=O)c4ccco4)nn(C)c3nc2c1	12 µM (active)
CC(=O)c1nn(-c2ccccc2)cc1C(=O)c1cccc(Br)c1	inactive
COc1ccc(Br)cc1/C=N/Nc1ccccn1	inactive
C#CCSc1nnc(-c2sc3ccccc3c2Cl)o1	2.39 µM (active)
CCN1CCN(c2sc(S(C)(=O)=O)nc2S(=O)(=O)c2ccc(Cl)cc2)CC1	inactive
